Measurements: the supplement of paper PMC3334620
Whole data set: some 33,000 sequences, median “E-score (-0.5 to 0.5)” near -0.012, cut for the highest 2% near 0.29. The entries come from a sample that favours the highest values as a whole.

Molecular target: T1, Ybr033w (UniProt P38073)
T1 sequence: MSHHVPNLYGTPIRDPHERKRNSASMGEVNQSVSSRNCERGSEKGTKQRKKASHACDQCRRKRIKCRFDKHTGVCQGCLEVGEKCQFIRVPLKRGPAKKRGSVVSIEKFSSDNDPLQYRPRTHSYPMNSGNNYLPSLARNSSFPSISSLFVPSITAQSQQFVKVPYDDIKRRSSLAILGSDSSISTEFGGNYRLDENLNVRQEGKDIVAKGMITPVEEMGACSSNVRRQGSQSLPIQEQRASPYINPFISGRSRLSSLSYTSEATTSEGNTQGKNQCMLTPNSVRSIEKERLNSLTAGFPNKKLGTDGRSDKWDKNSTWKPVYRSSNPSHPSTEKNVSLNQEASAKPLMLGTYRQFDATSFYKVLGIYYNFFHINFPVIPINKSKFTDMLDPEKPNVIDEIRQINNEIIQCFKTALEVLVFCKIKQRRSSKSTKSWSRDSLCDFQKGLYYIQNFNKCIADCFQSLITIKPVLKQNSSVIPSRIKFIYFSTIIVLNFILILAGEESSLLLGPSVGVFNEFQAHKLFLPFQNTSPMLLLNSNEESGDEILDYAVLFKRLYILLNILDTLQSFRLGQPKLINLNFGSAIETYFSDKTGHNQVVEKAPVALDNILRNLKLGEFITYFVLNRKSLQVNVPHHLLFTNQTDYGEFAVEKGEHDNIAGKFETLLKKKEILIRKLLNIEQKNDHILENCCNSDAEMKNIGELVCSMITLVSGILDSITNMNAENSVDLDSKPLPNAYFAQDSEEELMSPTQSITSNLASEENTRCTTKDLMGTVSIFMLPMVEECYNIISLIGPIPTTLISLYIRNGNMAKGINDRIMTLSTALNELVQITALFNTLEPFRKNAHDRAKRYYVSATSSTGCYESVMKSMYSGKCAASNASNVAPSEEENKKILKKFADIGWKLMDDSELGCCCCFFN
Test: PBM E-score (8-mer binding enrichment) (E-score (-0.5 to 0.5)); higher = stronger / more preferred TF binding
Conditions: protein concentration: 200 nM; construct: GST-full length
Outline: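 Universal all-10-mer Agilent arrays, fresh or stripped once, were converted to double-stranded form by primer extension. GST-tagged yeast transcription factors from PURExpress in vitro transcription/translation, full-length or DNA-binding domain only, were applied at about 100-200 nM and detected with fluorescent anti-GST. After masliner normalisation, the Universal PBM Analysis Suite scored each ungapped eight-base word together with its reverse complement by E-score.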

Sequence | PBM E-score
CATTATCA | 0.138
ATTTAATG | 0.244
ATTGGTGC | 0.0298
ATTACTCC | 0.23
AAAAAAAA | 0.353
ACAATAAA | 0.14
CTCTAGGC | -0.153
AGTAATAA | 0.18
AAAAACCG | 0.134
GCACTTCC | -0.149
ACAGCTGC | -0.0919
AGATAGGA | 0.00058
TAGCAATA | 0.16
AATGTTCA | 0.0556
CGAATTCA | -0.00151
ATACCTAA | 0.316
AATTGTTG | 0.114
AACTAACT | 0.126
ACTTAATC | 0.275
GGTCCGAA | -0.0173
AAGCAAGG | -0.0139
GTTTGATA | 0.177
GATTTCGA | -0.0493
TAGGAACA | 0.316
AAATTAAT | 0.314

Sequence | PBM E-score
ATTAAAGA | 0.327
GAGTTAAA | 0.0599
CCGTCGAG | 0.102
ATATGATA | 0.347
CGAACAAA | 0.191
AAGATAAG | 0.0844
AGCGCATC | 0.0587
ATAGTGCG | 0.0631
CATTTCTC | 0.176
TTATTCAA | 0.253
AATTTAGT | 0.241
GGCTGTAA | -0.0501
CCGGAACG | -0.0381
ATTTAGGC | 0.117
GAACTTCC | 0.16
CTCATCAG | 0.0236
CCGGAAAG | -0.0245
ATAAAAGG | -0.0365
CTGCGGTC | -0.262
ATTATTCA | 0.231
ATTTACAC | 0.00495
GTGGAATA | 0.262
CCACAAAC | 0.077
GTCGCGAC | 0.234
TACCTTGA | 0.0473

Sequence | PBM E-score
CGGGGAAA | 0.212
TATCACAA | 0.18
TAGACAGA | 0.157
TCGGGAAA | 0.253
CAGACTTA | -0.189
ATATATTG | 0.14
AAATAATA | 0.344
ATTTCTTG | 0.198
CTGGAATC | -0.00413
GGAAATAA | 0.284
ATAACAAA | 0.29
AATAGTGC | 0.123
GAATCACC | 0.136
CATTCCGA | 0.15
GGGATCAA | 0.242
CAGACGAG | -0.108
GCTTAATA | 0.0557
GCTTATAA | 0.147
ACCATCAT | 0.0599
CATATAAG | 0.114
CAGGCTGC | -0.118
CATTACAA | 0.19
ATTAGTTA | 0.344
GAAATCTC | -0.0338
AGAATAAC | 0.141

Sequence | PBM E-score
ATGTTCCG | 0.458
AATGTGAC | 0.0448
CCGGAAAC | 0.14
GAATCGCC | -0.138
AGTGAAGC | -0.0225
CATTAATA | 0.321
AACCATTC | 0.166
AAAATACG | 0.171
GTACAGAC | -0.1
CATAACTC | 0.0871
AAGGGGCT | -0.163
ATAGTTCC | 0.25
AATTAATA | 0.429
AAATTGAT | 0.336
TCACTAGA | 0.12
GGTTCTAC | -0.0153
ACTCAGAA | 0.11
GGGTATGA | 0.0197
AAATTTAC | 0.263
CCAGGGCA | -0.266
ACAAATTG | 0.0817
TGTGGAAA | 0.291
GATCAAAA | 0.296
CTTCATCC | -0.0751
AATACAAC | 0.271

Sequence | PBM E-score
CGTTAATA | 0.166
AAAAATTG | 0.221
AAGAAGAT | 0.205
CGAGAGCA | -0.0204
AGCTTAGA | -0.0294
GCATTCAC | 0.216
CAAAAAAA | 0.293
TACTCACA | 0.158
ACTCTTCC | -0.0223
ATAATACA | 0.305
GCGGATAC | 0.0188
ACAACTGT | 0.106
GTGTTCCA | -0.0466
ATTTATTA | 0.293
ATACGTGC | -0.058
GCTGCAGA | -0.101
GTATTTTA | 0.23
AATTTCCT | 0.273
GATACATC | -0.0274
TGAGCCCA | -0.0977
AAAAATAT | 0.349
ATAAATTC | 0.308
ATTCTCCG | 0.305
GATGCTAC | 0.0488
AAAATAGC | -0.0427

Sequence | PBM E-score
ACGCACAC | 0.157
GCGCTCTA | -0.159
ATTATACA | 0.222
TGACTAAA | 0.0305
CGCTCCTA | -0.101
AAATAACT | 0.294
CCAATCAA | 0.075
AAAAGACA | 0.292
AATTCACT | 0.249
ATATTAAA | 0.355
AAAAGTTC | 0.373
AATTCCGA | 0.296
ATTTACAG | 0.149
AAATATTT | 0.357
ACCAATAA | 0.107
CAGTTGAA | 0.00266
TAAACTAA | 0.271
GATGCTCA | -0.113
ACCTCAGG | -0.12
GGATAATA | 0.349
AAATGTTC | 0.346
AATCTGGG | 0.00147
AGCAGTGG | 0.0536
TGGAATAA | 0.417
AATATTCT | 0.248

Sequence | PBM E-score
GCCGCTAC | -0.121
AGGGAAAA | 0.296
CGGGAATA | 0.246
TAATACTA | 0.362
ACTTATAA | 0.305
AGCCCTCG | -0.314
GCATTAAA | 0.147
AAAATCAA | 0.221
TACAGATA | 0.291
CAGGAACC | -0.122
ACAAATTA | 0.328
GACCTCCC | -0.249
AGAAATTC | 0.178
AATATGAC | 0.109
AGAACCGC | 0.096
CATTTCCG | 0.12
ACGAAGAC | -0.177
AAACATCC | 0.192
TCCATACA | 0.0807
CAGTCTAG | -0.137
CTCGTCTA | -0.0771
AAAGATCA | 0.173
